# Laboratory results from article PMC13494018.
# Values without a mark were called inactive. No rule for the calls is given here.
# B1: design_606_b60ff77f-1541-4e5f-8260-46d5e5f6b85e_976_dldesign_0_cycle1_af2pred (protein)
# chain: SSEEIEEKNRKVSEVVHHAIKAIKAYADPALRDAYLAKAKAILPDAADALAAQVDAAKTGSTADAILNVADIAWDALT
# B2: design_606_b60ff77f-1541-4e5f-8260-46d5e5f6b85e_1000_dldesign_0_cycle1_af2pred (protein)
# chain: MSEYEKNLARAEAYADQLLDSAKKTGAAKGPEAEVAATKEAKDAATKYANSLGEEVGKEIKAKMEKEVKAVADAAAKALAA
# B3: design_606_b60ff77f-1541-4e5f-8260-46d5e5f6b85e_1003_dldesign_0_cycle1_af2pred (protein)
# chain: SMKEKEEKYKEAKEKLEKQREAVKEGEKLAKESPEMGLALMRAAVKRAEEVAKKLEKEDPEKGPEAKKMAEEVRKLAKEAEKKIKEEL
# B4: design_606_b60ff77f-1541-4e5f-8260-46d5e5f6b85e_1075_dldesign_0_cycle1_af2pred (protein)
# chain: AEEKEKKAKEAAEKAEKFIEKAKKAIKEGDLFSAQAYVEAAKHAAEVAKKYDPEVGEKLLKKVEEVEKEI
# B5: design_606_b60ff77f-1541-4e5f-8260-46d5e5f6b85e_1085_dldesign_0_cycle1_af2pred (protein)
# chain: ATAKEAAEYAEKAREYMVELEYERIKAKREGDEETAKRLEKAIEEVREKLKKAREAMKAGDKEKALEYSKEALEIAKKAVEELKA
# B6: design_606_b60ff77f-1541-4e5f-8260-46d5e5f6b85e_1086_dldesign_0_cycle1_af2pred (protein)
# chain: EKAEKLIKEIKKLAKEAKKSTPEEAKKLLEEAKKLAKEVAKLGPEAAKLAKKALSEAAAAYYENKAENEWKERKEKE
# B7: design_606_b60ff77f-1541-4e5f-8260-46d5e5f6b85e_1152_dldesign_0_cycle1_af2pred (protein)
# chain: EEAEKYLKEIEKAKEEAEKLAEELKEEGDSKAAAKAATAAAVAESAALAAKANPEKAKEAAEKAKKALEKAKKYAKESREKKKA
# B8: design_606_b60ff77f-1541-4e5f-8260-46d5e5f6b85e_1160_dldesign_0_cycle1_af2pred (protein)
# chain: AEAARRAALVAKVDAAFDDAGKTISEAKEKTPEEAKALVDAAIAKANAEAKAHPEAAKGFNAVADTAKSMGERIIAEKLA
# B9: design_606_b60ff77f-1541-4e5f-8260-46d5e5f6b85e_1207_dldesign_0_cycle1_af2pred (protein)
# chain: DEEKLKEAAEYLQEAAEYLAELKYLSKDPKNKELAEKAKKILKEAIEKGKKGTPEEALEIAKKAKEEIKKLAKKAKE
# B10: design_606_b60ff77f-1541-4e5f-8260-46d5e5f6b85e_1298_dldesign_0_cycle1_af2pred (protein)
# chain: KEEEEKQIKELKEKVEKLKKEAEEAKTAEEALKVFKEARKVGKEARKLAEKASPELAKKAKEVAKEAAKVAELAAEKYAEKKSEEIRK
# B11: design_606_b60ff77f-1541-4e5f-8260-46d5e5f6b85e_1318_dldesign_0_cycle1_af2pred (protein)
# chain: DVAAALAAAKAAAAAKMAEVKKYGAETAEAVKDAIDMGNIYGAGSLAEVMVGPEAGKIAKAAAEAAAKARELAAKA
# B12: design_606_b60ff77f-1541-4e5f-8260-46d5e5f6b85e_1326_dldesign_0_cycle1_af2pred (protein)
# chain: AEAEKKAEEAAKEAEKIYKEMLKAVETKSKEEAAKFAKEAAEKLKKLAKKIYEATGKVPLEVLLALAEARVIAKK
# B13: design_606_b60ff77f-1541-4e5f-8260-46d5e5f6b85e_1331_dldesign_0_cycle1_af2pred (protein)
# chain: SELEKGREVIKKAAEKAKKAAKEAAEKKGDPKKGEEKIKEIKELEEEGAKAEDPKVKSEKAAKIRQIKAEAEFELKK
# B14: design_606_b60ff77f-1541-4e5f-8260-46d5e5f6b85e_1400_dldesign_0_cycle1_af2pred (protein)
# chain: MAEAAQKAWENIAEAEYYAKKLKENPELKEEAKKIEEKIKKAKELLKKAQKTGDGELAKEAEKLAKEAAKEAKELVEK
# B15: design_606_b60ff77f-1541-4e5f-8260-46d5e5f6b85e_1401_dldesign_0_cycle1_af2pred (protein)
# chain: GAKAIAAKAAAYGYEIAAEIYRLDKEVGEKVRKYVVEKAKEAAASDEETAKKIGEEVKKEAEKALEEVKKK
# B16: design_606_b60ff77f-1541-4e5f-8260-46d5e5f6b85e_1497_dldesign_0_cycle1_af2pred (protein)
# chain: MEEESKKYIETATALLEEAKKALEEDKEKGLKLLEEASALAYEKAAEARQLGDKETAEKLREIAKEAREAAKKAR
# B17: design_606_b60ff77f-1541-4e5f-8260-46d5e5f6b85e_1592_dldesign_0_cycle1_af2pred (protein)
# chain: AAAAAAAAERAAIQKELDEIRDKYLEELEKNPENAEEIIKKAKEAVEALAKKHAKFAEEILKGGNGYVSLIEATAKMLERRKKEE
# B18: design_606_b60ff77f-1541-4e5f-8260-46d5e5f6b85e_1596_dldesign_0_cycle1_af2pred (protein)
# chain: SAAVKEKVAELTKKVNEARDNAFETGNWEEELAKIEKLAAEIAKVGNAEQAEAAEKGVNAMKSMAEALKEMEKK
# B19: design_606_b60ff77f-1541-4e5f-8260-46d5e5f6b85e_1599_dldesign_0_cycle1_af2pred (protein)
# chain: MPVVKAVSEYTKFVVSKMREAAAAGASEEELVGAVEEGEKYGEELGKKIGEEALEAVKDLSEMFKESARAAARARKA
# Molecular target: VTCN1, Q7Z7D3
# Sequence (Q7Z7D3 whole entry): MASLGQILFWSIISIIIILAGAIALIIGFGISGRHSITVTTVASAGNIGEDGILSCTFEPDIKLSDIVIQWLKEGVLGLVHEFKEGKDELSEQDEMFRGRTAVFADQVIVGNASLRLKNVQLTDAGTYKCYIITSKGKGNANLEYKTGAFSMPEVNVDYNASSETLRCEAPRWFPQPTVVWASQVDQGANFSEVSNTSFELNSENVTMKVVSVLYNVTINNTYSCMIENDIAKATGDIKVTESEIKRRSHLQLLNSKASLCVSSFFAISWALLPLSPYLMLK
row,Binder,binding in a display sort
1,B1,not found
2,B2,not found
3,B3,not found
4,B4,not found
5,B5,not found
6,B6,not found
7,B7,not found
8,B8,not found
9,B9,not found
10,B10,not found
11,B11,not found
12,B12,not found
13,B13,not found
14,B14,not found
15,B15,not found
16,B16,not found
17,B17,not found
18,B18,not found
19,B19,not found
